Measured values reported in PubChem BioAssay.
For part of these data: Measured potencies and affinities stand elsewhere. Activity calls are given as the source filed them. Unless noted, the rule behind the calls is not given here.

Tests used:
[1] = molecular target: Cell division control protein 42 homolog (Homo sapiens) (UniProt P60953); experiment: activated mutant Cdc42 GTP-binding inhibitors, dose response, biochemical, multiplex bead flow cytometry, Bodipy-FL-GTP (AID 1333;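 active = fitted half-maximal concentration within the tested dose range, moderate curve steepness, a statistically real signal drop, and little compound fluorescence or tag-binding interference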)
[2] = molecular target: Cell division control protein 42 homolog (Homo sapiens) (UniProt P60953); experiment: wildtype Cdc42 GTP-binding inhibitors, dose response, biochemical, multiplex bead flow cytometry, Bodipy-FL-GTP (AID 1334;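 active = fitted half-maximal concentration within the tested range, moderate curve steepness, significant signal drop, and little compound fluorescence or bead-linkage interference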); conditions: bead-based flow cytometry, Bodipy-FL-GTP binding to GST-Cdc42; at 100 µM (top of the series) unless noted
[3] = molecular target: GTPase HRas (Homo sapiens) (UniProt P01112); experiment: inhibitors of GTP binding to wildtype Ras, dose response, biochemical, multiplex bead flow cytometry (AID 1335;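 active = fitted half-maximal concentration within 10 nM to 100 µM, steepness 0.5 to 2, significant signal drop, low assay interference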); conditions: bead-based flow cytometry, Bodipy-GTP binding to GST-Ras; at 100 µM (top of the series) unless noted
[4] = test system: Ras-related protein Rab-7a (dog), GTP binding; experiment: Rab7 GTP binding inhibitors, potency, dose response, biochemical, wildtype, multiplex bead flow cytometry (AID 1336)
[5] = molecular target: Ras-related C3 botulinum toxin substrate 1 (Homo sapiens) (UniProt P63000); experiment: wildtype Rac1 GTP binding inhibitors, dose response, biochemical, multiplex bead flow cytometry (AID 1340;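 active = dose curve with midpoint inside tested range, moderate steepness, plateau gap beyond fit error, low compound glow and bead-link interference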); conditions: GST-Rac1 beads, Bodipy-FL-GTP binding; at 100 µM (top of the series) unless noted
[6] = molecular target: GTPase HRas (Homo sapiens) (UniProt P01112); experiment: activated Ras mutant GTP binding inhibitors, dose response, biochemical, multiplex bead flow cytometry (AID 1341;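 active = dose-response curve with midpoint inside the tested range, moderate steepness, significant amplitude and little compound fluorescence or bead-attachment interference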;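 note: GST-tagged constitutively activated Ras mutant immobilized on beads and multiplexed with other GTPases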)

Sequence of GTPase HRas (Homo sapiens) (P01112 whole entry, looked up): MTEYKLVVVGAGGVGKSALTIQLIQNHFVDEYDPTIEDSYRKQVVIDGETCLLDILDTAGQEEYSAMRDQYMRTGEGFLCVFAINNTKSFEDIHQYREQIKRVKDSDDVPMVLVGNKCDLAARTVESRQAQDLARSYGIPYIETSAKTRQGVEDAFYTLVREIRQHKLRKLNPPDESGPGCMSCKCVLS
Sequence of Cell division control protein 42 homolog (Homo sapiens) (P60953 whole entry, looked up): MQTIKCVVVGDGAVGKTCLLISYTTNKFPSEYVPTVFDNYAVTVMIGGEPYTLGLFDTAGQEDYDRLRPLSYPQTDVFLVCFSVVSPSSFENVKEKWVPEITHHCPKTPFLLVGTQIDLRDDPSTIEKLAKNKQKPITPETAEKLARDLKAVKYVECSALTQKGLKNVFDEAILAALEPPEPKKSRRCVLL

Row | SMILES | outcome [1] | fluorescence, percent of control (lower = inhibition) [2] | GTP binding, percent of control [3] | outcome [4] | GTP binding signal, raw median fluorescence (lower = inhibition) (MCF (arbitrary fluorescence units)) [5] | outcome [6]
1 | Cc1cccc(S(=O)(=O)c2c(N)n(/N=C/c3cccnc3)c3nc4ccccc4nc23)c1 | inactive | 81.3% | 51.7% | inactive | 135 | inactive
2 | Cc1ccc2c(c1)c1nnc(SCC(=O)Nc3cccc(Cl)c3C)nc1n2CC(=O)O | inactive | 35.2% | 80.1% | inactive | 245 | inactive
3 | Nc1ccc(-c2cn3cccnc3n2)cc1 | inactive | 40.9% | 88.5% | inactive | 287 | inactive
4 | N#Cc1c2c(c(-c3ccccc3Cl)[nH]c1=S)CCCC2 | inactive | 28.8% | 78.4% | inactive | 248 | inactive
5 | Cc1nn(Cc2ccccc2)c(C)c1NC(=O)CSc1nc2c(c(C(F)(F)F)n1)CCc1ccccc1-2 | inactive | 33.3% | 73.5% | inactive | 175 | inactive
6 | Cc1ccc(NC(=S)Nc2ccc3nc(-c4ccccn4)c(-c4ccccn4)nc3c2)cc1C | inactive | 53.7% | 69% | inactive | 0 | inactive
7 | O=C(O)C1C2C=CC(C2)C1C(=O)N1CCOCC1 (stereo not given) | inactive | 53.2% | 66.4% | inactive | 216 | inactive
8 | OC(CN1CCN(Cc2ccc3c(c2)OCO3)CC1)c1c[nH]c2ccccc12 (stereo not given) | inactive | 36.1% | 78.7% | inactive | 281 | inactive
9 | Cc1ccc(Cc2cnc(NC(=O)/C(C#N)=C/c3ccc(-c4ccc([N+](=O)[O-])cc4)o3)s2)cc1 | inactive | 28.5% | 75.1% | inactive | 223 | inactive
10 | CCOC(=O)c1sc(NC(=O)CSc2nnc(Cc3ccccc3)o2)c(C#N)c1C | inactive | 36.5% | 56.1% | inactive | 118 | inactive
11 | CC(=O)Nc1ccc(NC(=O)CCn2nnc3ccccc32)cc1 | inactive | 35.7% | 81.1% | inactive | 251 | inactive
12 | Cc1cc(NC(=O)/C(C#N)=C/c2ccc(-c3ccc(SC(F)F)cc3)o2)n(-c2ccccc2)n1 | inactive | 75.1% | 96.7% | inactive | 211 | inactive
13 | COc1ccc(O)c(CN2CCN(CCc3ccccc3)C(CCO)C2)c1 (stereo not given) | inactive | 37.3% | 84.3% | inactive | 273 | inactive
14 | COc1cc(/C=N/NC(N)=O)cc([N+](=O)[O-])c1O | inactive | 35.1% | 78.6% | inactive | 175 | inactive
15 | Cn1c(NC(=S)Nc2ccccc2)nc2ccccc21 | inactive | 51.8% | 63.9% | inactive | 0 | inactive
16 | COc1cc2nc(/C=C/c3ccc(N(C)C)cc3)sc2cc1SC | inactive | 121% | 122% | inactive | 238 | inactive
17 | Nc1c(S(=O)(=O)c2ccccc2)c2nc3ccccc3nc2n1/N=C/c1cccc(O)c1 | inactive | 91.2% | 81.1% | inactive | 105 | inactive
18 | Cn1cc(C(=O)N2CCc3ccccc3C2)c(=O)c2cc(S(=O)(=O)N3CCCCC3)ccc21 | inactive | 60.6% | 110% | inactive | 370 | inactive
19 | COc1cc(C(=S)NCc2ccccc2)cc(Br)c1O | inactive | 23.5% | 56.3% | inactive | 246 | inactive
20 | COc1cc(N=c2oc3c(C)ncc(CO)c3cc2C(N)=O)cc(OC)c1OC | inactive | 26.9% | 58.2% | inactive | 139 | inactive

Row | SMILES | outcome [1] | fluorescence, percent of control (lower = inhibition) [2] | GTP binding, percent of control [3] | outcome [4] | GTP binding signal, raw median fluorescence (lower = inhibition) (MCF (arbitrary fluorescence units)) [5] | outcome [6]
21 | Clc1ccc(CN(Cc2ccc(Cl)cc2)c2nn[nH]n2)cc1 | inactive | 28.2% | 85% | inactive | 246 | inactive
22 | Cc1ccccc1OCCn1c(C)c(C(=O)O)c2ccccc21 | inactive | 61.5% | 205% | inactive | 64.3 | inactive
23 | Oc1ccc(NC(=S)N=Nc2c(O)[nH]c3ccccc23)cc1 | inactive | 16.7% | 62.5% | inactive | 62.8 | inactive
24 | O=S(=O)(Nc1cccc(-c2cn3cccnc3n2)c1)c1ccccc1 | inactive | 34.9% | 48.7% | inactive | 114 | inactive
25 | CCOc1cc(/C=N/NC(=O)CSc2cccc3cccnc23)ccc1O | inactive | 35.6% | 78.2% | inactive | 188 | inactive
26 | Nc1cccc(S(=O)(=O)c2cccc(N)c2)c1 | inactive | 96.8% | 150% | inactive | 191 | inactive
27 | Cc1nc(NC(=O)/C=C/c2ccc(Cl)cc2Cl)sc1C(=O)N(C)C | inactive | 45% | 61.1% | inactive | 182 | inactive
28 | O=C(O)Cc1coc2cc3c(cc12)CCC3 | inactive | 29.9% | 79.1% | inactive | 251 | inactive
29 | CCN1/C(=C/c2ccc3cc(C)ccc3[n+]2C)Sc2ccc3sccc3c21 | inactive | 41.6% | 74.4% | inactive | 263 | inactive
30 | Cc1ccc(NC(=O)CN2C(=O)S/C(=C\c3ccc(-c4cccc(C(=O)O)c4C)o3)C2=O)cc1C | inactive | 107% | 149% | inactive | 265 | inactive
31 | Cc1cc(C(F)F)n2nc(C(=O)Nc3ccc(S(=O)(=O)N4CCCCCC4)cc3)nc2n1 | inactive | 36.8% | 82.1% | inactive | 257 | inactive
32 | O=C(c1nn2c(C(F)(F)F)cc(-c3ccc(F)cc3)nc2c1Cl)N1CCOCC1 | inactive | 48.9% | 62.6% | inactive | 189 | inactive
33 | CCn1c2ccccc2c2nnc(SCC(=O)NCCOC)nc21 | inactive | 50.8% | 59.6% | inactive | 0 | inactive
34 | COc1ccccc1OCCn1cc(C(=O)O)c2ccccc21 | inactive | 102% | 139% | inactive | 87.3 | inactive
35 | COc1ccc(CC(=O)Nc2ccc(S(=O)(=O)NC(C)C)cc2)cc1 | inactive | 51.9% | 66.7% | inactive | 0 | inactive
36 | Cc1ccc(O)c(C(=O)c2cnn(C(=O)Cc3csc(C)n3)c2)c1 | inactive | 37% | 86.3% | inactive | 242 | inactive
37 | Cc1ccccc1NC(=O)CN1C(=O)S/C(=C\c2ccc(-c3cc(C(=O)O)ccc3C)o2)C1=O | inactive | 30.5% | 77.4% | inactive | 258 | inactive
38 | Cc1n[nH]c(=S)c2nn(-c3cccc(Cl)c3)c(C)c12 | inactive | 55.8% | 71.1% | inactive | 217 | inactive
39 | COc1cc(/C=N/NC(=S)Nc2cccnc2)cc(OC)c1O | inactive | 31.8% | 72% | inactive | 163 | inactive
40 | CCOC(=O)c1cc(C(=O)OCC)c2ccccn2c1=O | inactive | 42.1% | 87.2% | inactive | 246 | inactive

Row | SMILES | outcome [1] | fluorescence, percent of control (lower = inhibition) [2] | GTP binding, percent of control [3] | outcome [4] | GTP binding signal, raw median fluorescence (lower = inhibition) (MCF (arbitrary fluorescence units)) [5] | outcome [6]
41 | Cn1c(=O)cc(N2CCOCC2)[nH]c1=O | inactive | 37.4% | 84.8% | inactive | 262 | inactive
42 | CCCCCCn1nc(C(=O)OCC(=O)c2c(N)n(C)c(=O)n(C)c2=O)c2ccccc2c1=O | inactive | 36% | 80.1% | inactive | 203 | inactive
43 | Cn1cccc1/C=C1\SC(=S)N(NC(=O)c2ccccc2Cl)C1=O | inactive | 24.6% | 62.8% | inactive | 178 | inactive
44 | Cc1nn(-c2ccc(F)cc2)c(Cl)c1/C=C(\CCC(=O)O)c1nc2ccccc2s1 | inactive | 64.7% | 53.6% | inactive | 164 | inactive
45 | CSc1nc2nccc(-c3ccc(-c4ccccc4)cc3)n2n1 | inactive | 79.7% | 132% | inactive | 138 | inactive
46 | Cc1cc(/C=C2\SC(=S)N(Cc3ccco3)C2=O)c(C)n1-c1cccnc1 | inactive | 137% | 95.2% | inactive | 209 | inactive
47 | COc1ccc(/C=N/NC(=S)Nc2cc(S(=O)(=O)N3CCOCC3)ccc2N2CCOCC2)cc1O | inactive | 65.8% | 80.8% | inactive | 0 | inactive
48 | CCC(C)C(=O)Nc1ccc(OC)cc1OC (stereo not given) | inactive | 92.4% | 161% | inactive | 186 | inactive
49 | COc1ccc(-n2c(NC(=O)c3ccc(Br)o3)c(C#N)c3nc4ccccc4nc32)cc1 | inactive | 24.6% | 72.7% | inactive | 169 | inactive
50 | COc1ccc(-c2nnc(S/C(=C/c3ccc(Cl)cc3)C(=O)O)o2)cc1 | inactive | 35.8% | 81.6% | inactive | 218 | inactive
51 | Cc1ccc(C(C)C)c(OCCn2cc(C(=O)O)c3ccccc32)c1 | inactive | 66.7% | 86.3% | inactive | 44.5 | inactive
52 | COc1cc(/C=C/c2ccc3cccc([N+](=O)[O-])c3n2)ccc1OCC(=O)O | inactive | 32.7% | 76.2% | inactive | 160 | inactive
53 | CCOC(=O)N1CCC(NC(=O)c2ccc3nc4ccccc4c(=O)n3c2)CC1 | inactive | 97.6% | 122% | inactive | 152 | inactive
54 | Cc1cc(NS(=O)(=O)c2ccc(NC(=O)c3cc4c(=O)n5ccccc5nc4s3)cc2)nc(C)n1 | inactive | 31.9% | 77.5% | inactive | 166 | inactive
55 | Cc1ccc(C)c(CSc2ncccc2C(=O)O)c1 | inactive | 64.5% | 73.7% | inactive | 222 | inactive
56 | CC1=C(C#N)c2nc(N)c(C#N)c(C)c2/C1=C\c1ccc(-c2ccccc2C(=O)O)o1 | inactive | 30.1% | 74.4% | inactive | 159 | inactive
57 | Cc1ccc(COc2ccsc2C(=O)O)cc1 | inactive | 99.7% | 115% | inactive | 82.4 | inactive
58 | COc1cc(/C=N/Nc2nn3cnnc3c3ccccc23)ccc1O | inactive | 50.3% | 122% | inactive | 90.4 | inactive
59 | CCOc1ccc(-n2c(SCC(=O)NC(C)CC)nc3n[nH]c(C)c3c2=N)cc1 (stereo not given) | inactive | 38.4% | 48.1% | inactive | 0 | inactive
60 | COc1cccc(CNCc2sc(C(=O)O)cc2C)c1OC | inactive | 61.7% | 80.7% | inactive | 35 | inactive
